Among all 52,000 compounds or so, about 4,300 (8.3%) were called active. The sample as a whole holds a higher share of actives than the screen did. Values without a mark were called inactive. Rule as the data show it: active = survival mostly below about 52% (no sharp cut-off); inactive = mostly above about 56%.
The compounds below were run on DeltatarO mutant (assay: S. aureus survival, RN4220 and DeltatarO strains – OD600, teichoic acid synthesis inhibitors, primary screen (AID 463173)). Settings: S. aureus RN4220 wild type/DeltatarO growth, OD600, 18 h, stronger effect = lower value, screened at 18.75 µg/mL (by protocol).

Row | SMILES | survival
1 | CCOC(=O)c1c(NC(=O)CCCOc2ccccc2C)sc2c1CCC(C)C2 (stereo unspecified) | 16% (active)
2 | Cc1cc(O)c(-c2ccnc3cc(-c4ccccc4)nn23)cc1Cl | 114%
3 | Cc1ccc(NC(=O)Cn2c(=O)n(CCc3ccccc3)c(=O)c3c4c(sc32)CCCC4)cc1C | 97%
4 | Cc1ccccc1Cn1ccn(-c2ccc(F)c(F)c2)c(=O)c1=O | 76%
5 | CCc1ccc(NCc2cc3ccc(OC)cc3n(CC(=O)Nc3c(C)cc(C)cc3C)c2=O)cc1 | 76%
6 | O=C(Nc1ccccc1Cl)c1cc2c(-c3ccccc3)nn(-c3ccccc3)c2s1 | 56%
7 | CC1=C(c2ccc(C)cc2)S(=O)(=O)NC1=NCCCN1CCN(c2ccccc2F)CC1 | 74%
8 | CCCCC(=O)N1CCc2cc(OC)c(OC)cc2C1COc1ccc(C(=O)OCC)cc1 (stereo unspecified) | 70%
9 | COc1ccc(-c2nnc(SCC(=O)Nc3ccc(C)c(Cl)c3)nc2-c2ccc(OC)c(OC)c2)cc1OC | 135%
10 | O=C(CSc1cn(CC(=O)N2CCCC2)c2ccccc12)Nc1cc(C(F)(F)F)ccc1Cl | 52%
11 | Cc1ccc(Cn2c(C(=O)NCc3ccccc3Cl)cc3sccc32)cc1 | 86%
12 | CCCCc1ccc(NC(=O)C2(C)Cc3ccccc3C(=O)O2)cc1 (stereo unspecified) | 75%
13 | CCOC(=O)CNC(=O)Nc1cc(C(=O)NCc2ccc(C(C)C)cc2)ccc1N1CCCC1 | 93%
14 | CCCSCCCNC(=O)CN1C(=O)COc2ccc(S(=O)(=O)N3CCCC3)cc21 | 71%
15 | CCOc1ccc(CCNC(=O)C2CC(=O)N(CCc3ccc(OC)c(OC)c3)C2)cc1OCC (stereo unspecified) | 91%
16 | CCCc1ccc(OCc2ccc(C(=O)Nc3ccccc3C(=O)OC)o2)cc1 | -2% (active)
17 | CCOC(=O)CSc1nc2sc3c(c2c(=O)n1Cc1ccccc1)CC(C(C)C)OC3 (stereo unspecified) | 74%
18 | Cc1cc(C(=O)c2cccs2)c(N)s1 | 33% (active)
19 | CCOC(=O)c1c(C)[nH]c(C)c1S(=O)(=O)N1CCCC(C(=O)Nc2ccc(C)c(N(C)C)c2)C1 (stereo unspecified) | 88%
20 | CCCCNc1ccc(-c2nc(-c3ccccn3)no2)cc1[N+](=O)[O-] | 46% (active)
21 | Cc1ccc(C)c(NC(=O)c2ccc3c(c2)CCN3S(C)(=O)=O)c1 | 105%
22 | CCCOc1ccc(C2C3CN(CC)CC=C3C(C#N)=C(N)C2(C#N)C#N)cc1OC (stereo unspecified) | 0% (active)
23 | Cc1ccc(NC(=O)c2ccc(CN3CC(=O)N4CCCCC4C3=O)cc2)cc1 (stereo unspecified) | -5% (active)

Row | SMILES | survival
24 | Cc1cc(C)cc(OCC(=O)NC(Cc2c[nH]c3ccccc23)C(=O)O)c1 (stereo unspecified) | 51%
25 | Cc1ccc(S(=O)(=O)N2CCCc3cc(NC(=O)c4cccc(Cl)c4)ccc32)cc1 | 87%
26 | COc1ccc(C(C(=O)NCc2ccccc2)N(C(=O)Cn2nnc3ccccc32)c2cccc(OC)c2)cc1 (stereo unspecified) | 50%
27 | CSc1ccc(CCNC(=O)Cn2ncc3c(=O)oc4ccc(C)cc4c32)cc1 | 89%
28 | O=C(N/N=C/c1ccco1)C1c2ccccc2Oc2ccccc21 | 96%
29 | COc1ccc(-c2nnc(SCC(=O)Nc3c(C)cccc3C)nc2-c2ccc(OC)cc2)cc1 | 92%
30 | O=C(CCn1cnc2onc(-c3ccc(F)cc3)c2c1=O)N1CCN(c2ccc(F)cc2)CC1 | 77%
31 | Cc1ccc(NC(=O)Cc2coc3c(C)c(C)ccc23)c(C)c1 | 96%
32 | Cn1c(C(=O)NCc2cccc(F)c2)cc2cc(S(=O)(=O)N3CCCCC3)ccc21 | 81%
33 | CCOc1cc(C(=O)Nc2ccc(-c3nc4cc(Cl)ccc4o3)cc2)cc(OCC)c1OCC | 67%
34 | COc1cc(NC(=O)CCc2c(C)nc3c4c(C)cc(C)nc4nn3c2C)cc(OC)c1 | 74%
35 | Cc1c(-c2cccc(NC(=O)Nc3ccccc3)c2)nc2ncccn12 | 76%
36 | O=C(Nc1cc(C(F)(F)F)ccc1Cl)c1cc(S(=O)(=O)NCc2ccccc2)ccc1F | 55%
37 | CN1C(=O)Cc2cc(S(=O)(=O)CCC(=O)Nc3ccc(OC(F)(F)F)cc3)ccc21 | 71%
38 | Cc1ccc(Nc2nc(C(=O)N3CCC(C)CC3)cs2)cc1 | 91%
39 | COc1ccc(N(Cc2ccccc2)C(=O)c2nc(SC)ncc2Cl)cc1 | 99%
40 | CC(C)c1ccc(NS(=O)(=O)c2ccc3nc(-c4ccccc4)[nH]c3c2)cc1 | 67%
41 | COc1ccc(C2CC(=O)NC(NC(=O)c3ccc(Br)cc3)=N2)c(OC)c1OC (stereo unspecified) | 86%
42 | COC(=O)c1cc2occc2n1Cc1cccc(C)c1 | -6% (active)
43 | COc1ccc2c(c1)-c1nc(NC(=O)c3cccc(Br)c3)sc1CC2 | 51%
44 | CCN(CC)c1ccc(-n2nc3cc(C)c(NC(=O)c4ccccc4C)cc3n2)c(C)c1 | 73%
45 | COc1ccc(C(=O)N(Cc2ccco2)Cc2ccco2)cc1 | 58%
46 | CCOc1ccc(NS(=O)(=O)c2cc(Br)cc3c2N(C(=O)C2CC2)CC3)cc1 | 79%

From PubChem BioAssay AID463173 (ICCB-Longwood Screening Facility, Harvard Medical School, 2010)
